Assay results taken from PubChem BioAssay AID1159580 (chemical genetic matrix, 2015).
Values joined by “and” are separate entries in the source; they are usually repeats but may differ in a detail not shown here. Identical values can stand only once. About 2,000 (36%) of roughly 5,500 compounds were called active. Inconclusive results (about 18%) are left out. Cut-off read from the data, not from the text of the source: active = normalized growth mostly below about 0.91 (no sharp cut-off); inconclusive = no clear call, values can overlap the other calls; inactive = mostly above about 0.92. Some of the results follow.

Experiment: chemical genetic growth profiling, strain panel (AID 1159580);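 note: tested at 20 µM; growth read once vehicle control cultures reached saturation at 30 °C; 1 = growth at the plate median or of vehicle wells; lower values mean less growth of the strain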
Conditions: S. cerevisiae deletion strains, growth OD

Measured: normalized growth

Nc1ncnc2c1ncn2[C@@H]1O[C@H](CO)[C@@H](O)[C@@H]1O
inactive: locus YAL013W, strain DEP1, active compounds read low 1.01 | locus YAL021C, strain ccr4, active compounds read low 1 | locus YAL026C, strain drs2, active compounds read low 1.01 | locus YAL030W, strain snc1, active compounds read low 1.01 | locus YBL061C, strain skt5, active compounds read low 1.01 | locus YBR009C, strain hhf1, active compounds read low 1.01 | locus YBR021W, strain FUR4, active compounds read low 1 | locus YBR023C, strain chs3, active compounds read low 1.01 | locus YBR171W, strain sec66, active compounds read low 1.02 | locus YBR229C, strain ROT2, active compounds read low 1.01 | locus YBR231C, strain swc5, active compounds read low 0.997 | locus YBR279W, strain paf1, active compounds read low 1.01 | locus YCL011C, strain gbp2, active compounds read low 1.01 | locus YCL016C, strain dcc1, active compounds read low 1 | locus YCL029C, strain bik1, active compounds read low 1.05 | locus YCL061C, strain MRC1, active compounds read low 1.01 | locus YCL069W, strain vba3, active compounds read low 1.02 | locus YCR088W, strain abp1, active compounds read low 1.01 | locus YDL005C, strain med2, active compounds read low 1.02 | locus YDL035C, strain GPR1, active compounds read low 1.01 | locus YDL040C, strain nat1, active compounds read low 1.01 | locus YDL074C, strain BRE1, active compounds read low 1.01 | locus YDL101C, strain DUN1, active compounds read low 1.01 | locus YDL134C, strain PPH21, active compounds read low 1.01 | locus YDL185W, strain tfp1, active compounds read low 1.02 | locus YDL192W, strain arf1, active compounds read low 1.03 | locus YDR001C, strain nth1, active compounds read low 1.01 | locus YDR069C, strain doa4, active compounds read low 1.01 | locus YDR101C, strain arx1, active compounds read low 1.03 | locus YDR137W, strain rgp1, active compounds read low 1.03 | locus YDR150W, strain NUM1, active compounds read low 1.01 | locus YDR159W, strain sac3, active compounds read low 1.01 | locus YDR162C, strain NBP2, active compounds read low 1.01 | locus YDR195W, strain ref2 1.02 | locus YDR297W, strain sur2, active compounds read low 1.01 | locus YDR318W, strain mcm21, active compounds read low 1.04 | locus YDR334W, strain swr1, active compounds read low 1.01 | locus YDR335W, strain msn5, active compounds read low 1 | locus YDR388W, active compounds read low 1.02 | locus YDR392W, strain spt3, active compounds read low 0.986 | locus YDR502C, strain sam2, active compounds read low 1.03 | locus YEL003W, strain gim4, active compounds read low 1.02 | locus YEL037C, strain rad23, active compounds read low 1.01 | locus YEL061C, strain CIN8 (second series), active compounds read low 1.02 | locus YEL061C, strain CIN8, active compounds read low 1.01 | locus YER015W, strain faa2, active compounds read low 1.01 | locus YER016W, strain bim1, active compounds read low 1.01 | locus YER110C, active compounds read low 1.04 | locus YER111C, strain swi4, active compounds read low 1.01 | locus YER155C, strain BEM2 (second series), active compounds read low 1.02 | locus YER155C, strain BEM2, active compounds read low 1 | locus YER167W, strain BCK2, active compounds read low 1.01 | locus YFR010W, strain ubp6, active compounds read low 1.02 | locus YGL078C, strain dbp3, active compounds read low 1.02 | locus YGL086W, strain mad1, active compounds read low 1.01 | locus YGL167C, strain pmr1, active compounds read low 1.02 | locus YGL173C, strain kem1, active compounds read low 1.01 | locus YGL227W, strain vid30, active compounds read low 1.01 | locus YGL240W, strain doc1, active compounds read low 1.02 | locus YGL248W, strain PDE1, active compounds read low 1.01 | locus YGL253W, strain hxk2, active compounds read low 1.02 | locus YGR078C, strain PAC10, active compounds read low 1.01 | locus YGR135W, strain pre9, active compounds read low 1.03 | locus YGR229C, strain SMI1, active compounds read low 1.01 | locus YGR252W, strain gcn5, active compounds read low 1.06 | locus YHR013C, strain ard1, active compounds read low 1.03 | locus YHR027C, strain rpn1, active compounds read low 1.01 | locus YHR030C, strain SLT2, active compounds read low 1.01 and 0.991 | locus YHR079C, strain IRE1 (second series), active compounds read low 1.02 | locus YHR079C, strain IRE1, active compounds read low 0.995 | locus YHR094C, strain hxt1, active compounds read low 1.02 | locus YHR129C, strain ARP1, active compounds read low 1 | locus YHR142W, strain chs7, active compounds read low 1.03 | locus YHR200W, strain rpn10, active compounds read low 1.03 | locus YIL066C, strain RNR3, active compounds read low 1.01 | locus YIL073C, strain SPO22, active compounds read low 1.08 | locus YIL125W, strain kgd1, active compounds read low 1.02 | locus YIR030C, strain dcg1, active compounds read low 1.03 | locus YJL092W, strain hpr5, active compounds read low 1.01 | locus YJL095W, strain BCK1 (second series), active compounds read low 1.01 | locus YJL095W, strain BCK1, active compounds read low 1.03 and 0.999 | locus YJL115W, strain asf1, active compounds read low 1.01 | locus YJL129C, strain trk1, active compounds read low 1.01 | locus YJL134W, strain LCB3, active compounds read low 1.01 | locus YJL154C, strain vps35, active compounds read low 1.02 | locus YJL164C, strain tpk1, active compounds read low 1.03 | locus YJL166W, strain qcr8, active compounds read low 1.01 | locus YJL168C, strain set2, active compounds read low 1.03 | locus YJL187C, strain SWE1 (second series), active compounds read low 1.02 | locus YJL187C, strain SWE1, active compounds read low 1.01 | locus YJR043C, strain POL32, active compounds read low 1.02 | locus YJR066W, strain TOR1, active compounds read low 0.943
